Calls of active or inactive are those of the source. Entries that show only a call come without a potency. Calls come from the whole dose curve; as a rule, active = well fitted activation curve with a large enough effect; inconclusive = small, poorly fitted or top-dose-only effect; inactive = flat fitted curve, though single readings scatter.
assay: Confirmation and Secondary Assay for Modulators of Hemoglobin Beta Chain Splicing at IVS2 705 locus (AID 930); conditions: HeLa EGFP-705 splicing reporter, GFP fluorescence, 48 h; series mostly up to 46.1 µM
Excerpt: NIH Chemical Genomics Center [NCGC] NIH Molecular Libraries Screening Centers Network [MLSCN] MLSCN Grant: 1 X01 MH080684-01 PI Name: Dr. Ryszard Kole NCGC Assay Overview: Modulation of Alternative Splicing as Therapy Abnormal splicing is associated with a number of diseases, including cancer and genetic diseases such as cystic fibrosis, muscular dystrophy and beta-thalassemia. Alteration of disease associated splicing patterns provides a promising target for treatment. […] Mutations in the second intron of the b-globin gene at positions 654 or 705 are clinically relevant and cause mis-splicing which results in an out of frame gene product. […] EGFP-705 HeLa Cells as screen system. HeLa cell lines were stably transfected with a construct in which the EGFP (enhanced green fluorescent protein) cDNA was interrupted by the second intron of the beta-globin gene (IVS2-705). The ISV2 intron contains mutations which cause mis-splicing of EGFP and premature termination of EGFP which results in a nonfluorescent protein product. […] Expression of the transgene was driven by the CMV promoter. We concluded that a low molecular weight compound, which restored correct splicing of intron 2 would also generate functional EGFP protein, resulting in a fluorescent signal. Thus, the HeLa cells that express the EGFP-705 construct can be used for validation of splice site specificity of compounds identified in primary screening of the ISV2 654 construct.
NCGC Assay Protocol Summary: Confirmatory Screening. Freshly thawed HeLa EGFP-705 cells were seeded in 5 ul of optimem media (Invitrogen) containing 2 % fetal calf serum (Hyclone) and 1x penicillin/streptomycin (Invitrogen) at a concentration of 500 cells per well in 1536-well plates. Cells were incubated overnight at 37C in 5% CO2. The next day, cells were treated with DMSO, 500 nM antisense ISV2 654 PNA control oligo, or library compound and allowed to grow at 37C in 5% CO2 for 2 days. The PNA oligo blocked the mutation site in the intron and allowed proper (wild type) splicing to occur, resulting in full length EGFP expression and also allowed for optimization of the assay parameters. Plates were read in the Acumen Explorer (TTP Labtech) using 488 nm laser excitation and 500-520 nm emission PMT filter in a 1 x 8 uM capture mode. Fluorescnet objects ranging in size from 5 to 250 uM were measured and the total peak GFP intensity for each well was used for data analysis. Keywords: Thalassemia, beta-thalassemia, beta-globin, EGFP, ISV2 654, ISV2 705, SSO, PNA, antisense, splicing, MLSMR, MLSCN, NIH Roadmap, qHTS, NCGC
Potency is the fitted concentration of half-maximal effect.

Which Potency does the source give for FC(F)(F)c1ccccc1-c1nc(Nc2ccncc2)c2ccccc2n1 here?
The Potency was “inactive”.

Which Potency does the source give for OCC1O[C@H](Oc2ccc(O)cc2)C(O)C(O)C1O (some centres not stated) here?
Its Potency is “inactive”.

Which Potency does the source give for Cc1cc(C(C)(C)CC(C)(C)C)ccc1OCCOCC[N+](C)(C)Cc1ccccc1 here?
The Potency was “inactive”.

For Nc1ccn([C@@H]2O[C@@H](CO)[C@@H](O)[C@H]2O)c(=O)n1, which Potency is on record?
The Potency was “inactive”.

For Cc1c(C)c2c(c(C)c1O)CCC(C)(CCCC(C)CCCC(C)CCCC(C)C)O2 (configuration not stated), which Potency is on record?
The Potency was “inactive”.

Which Potency does the source give for CO/N=C(/C(=O)NC1C(=O)N2C(C(=O)O)=C(COC(N)=O)CSC12)c1ccco1 (configuration not stated) here?
Its Potency is “inactive”.

For CC(=O)OCC1=C(C(=O)O)N2C(=O)C(NC(=O)CSc3ccncc3)[C@@H]2SC1 (some centres not stated), which Potency is on record?
The Potency was “inactive”.

Which Potency does the source give for CCN1CCN(C(=O)NC(C(=O)NC2C(=O)N3C(C(=O)O)=C(CSc4nnnn4C)CSC23)c2ccc(O)cc2)C(=O)C1=O (configuration not stated) here?
Its Potency is “inactive”.

Which Potency does the source give for CC[C@@]1(O)CC2CN(CCc3c([nH]c4ccccc34)[C@](C(=O)OC)(c3cc4c(cc3OC)N(C)C3[C@@](O)(C(=O)OC)C(OC(C)=O)[C@]5(CC)C=CCN6CC[C@@]43C65)C2)C1 (some centres not stated) here?
Its Potency is “inactive”.

Which Potency does the source give for Cc1cccc(CNc2ccnc(-c3ccc(N(C)C)cc3)n2)c1 here?
The Potency was “inactive”.

For O=C(NC(CO)C(O)c1ccc([N+](=O)[O-])cc1)C(Cl)Cl (configuration not stated), which Potency is on record?
The Potency was “inactive”.

With CC(CCC(=O)O)C1CCC2C3C(=O)C[C@@H]4CC(=O)CC[C@@]4(C)C3CC(=O)[C@]12C (some centres not stated) as the compound, how does the Potency read?
Its Potency is “inactive”.

With OCC1O[C@H](O[C@H]2C(O)C(O)C(O)O[C@@H]2CO)C(O)C(O)C1O (some centres not stated) as the compound, how does the Potency read?
Its Potency is “inactive”.

Which Potency does the source give for CCC1OC(=O)C[C@H](O)C(C)[C@@H](O[C@@H]2OC(C)C(O)C(N(C)C)C2O)C(CCN2CC(C)CC(C)C2)CC(C)C(=O)/C=C/C(C)=C\[C@@H]1COC1OC(C)C(O)C(OC)C1OC (some centres not stated) here?
The Potency was “inactive”.

For CCC(C(=O)C(C)C(O)C(C)CCc1ccc(C)c(O)c1C(=O)O)C1OC(CC)(C2CC[C@@](O)(CC)C(C)O2)CC1C (some centres not stated), which Potency is on record?
Its Potency is “inactive”.

For CC1(C)SC2C(NC(=O)C(C(=O)O)c3ccccc3)C(=O)N2C1C(=O)O (configuration not stated), which Potency is on record?
Its Potency is “inactive”.

For OCCN1CC(O)C(O)C(O)C1CO (configuration not stated), which Potency is on record?
The Potency was “inactive”.

For CO/N=C(/C(=O)N[C@H]1C(=O)N2C(C(=O)O)=C(COC(C)=O)CSC12)c1csc(N)n1 (some centres not stated), which Potency is on record?
The Potency was “inactive”.

For COc1cccc(OC)c1C(=O)NC1C(=O)N2C1SC(C)(C)C2C(=O)O (configuration not stated), which Potency is on record?
The Potency was “inactive”.

Which Potency does the source give for NC(=O)c1ncn(C2OC(CO)C(O)C2O)c1N (configuration not stated) here?
The Potency was “inactive”.

Which Potency does the source give for CC(=O)OCC(=O)[C@@]1(O)CCC2C3CCC4=CC(=O)C=CC4(C)C3C(O)C[C@]21C (some centres not stated) here?
The Potency was “inactive”.

Which Potency does the source give for Nc1nc(/C(=C/CC(=O)O)C(=O)NC2C(=O)N3C(C(=O)O)=CCSC23)cs1 (configuration not stated) here?
The Potency was “inactive”.

With CC1OC(OCC2OC(Oc3c(-c4ccc(OCCO)c(OCCO)c4)oc4cc(OCCO)cc(O)c4c3=O)C(O)C(O)C2O)[C@@H](O)C(O)C1O (some centres not stated) as the compound, how does the Potency read?
The Potency was “inactive”.

For OC[C@@H]1O[C@@H](n2cnc3cncnc32)[C@@H](O)[C@H]1O, which Potency is on record?
Its Potency is 12.6 µM (active).

For COCCNc1nc(-c2ccc(N(C)C)cc2)nc2ccccc12, which Potency is on record?
The Potency was “inactive”.

For CCCCC(=O)OC1CCC2C3CCc4cc(O)ccc4C3CC[C@]12C (some centres not stated), which Potency is on record?
The Potency was “inactive”.

With C=NC(C(=O)NC1C(=O)N2C1SC(C)(C)C2C(=O)O)c1ccccc1 (configuration not stated) as the compound, how does the Potency read?
Its Potency is “inactive”.

From PubChem BioAssay (NCATS)
